# From the supplement of paper PMC12350171
# Structures can show the parent of a compound that is named as a salt. Unmarked numbers belong to inactive results.
# Tests used:
# Settings in all cases: 20 µM
# [1] = test system: Salmonella enterica typhimurium; test: growth AUC normalised to DMSO control (fraction of control); higher = less growth inhibition, active = hit call of the paper
# Procedure, shortened: (§1)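 For the AUC endpoint, growth curves were integrated by the trapezoidal rule up to the exponential-to-stationary transition and normalised to DMSO controls on the same plate. The curves came from OD578 readings taken hourly for 24 h, in three biological replicates. Pathogens had been passaged anaerobically twice and inoculated at an OD578 of 0.01 into pre-reduced mGAM plates carrying 20 μM compound and 1% DMSO, sealed with breathable membranes. Medium for Haemophilus parainfluenzae also contained hemin and NAD.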
# [2] = test system: Shigella flexneri; test: as above
# Procedure, shortened: as §1
# [3] = test system: Vibrio cholerae; test: as above
# Procedure, shortened: as §1
# [4] = test system: Yersinia pseudotuberculosis; test: as above
# Procedure, shortened: as §1
# [5] = test system: P. vulgatus RND KO; test: growth AUC normalised to DMSO control (median) (fraction of control); higher = less growth inhibition, active = hit call of the paper
# Procedure, shortened: (§2)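 Each strain went through two overnight passages under anaerobic conditions before growth in mGAM in 96-well plates, starting at OD578 0.01, with each compound from the approved-drug library at 20 μM and 1% DMSO. Inside an anaerobic incubator, OD578 was recorded every hour for 24 h. Growth curves were cut off at entry into stationary phase, and the area under the curve was calculated by the trapezoidal rule and normalised to vehicle wells on the same plate. Reported values are medians of three biological replicates.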
# [6] = test system: P. vulgatus WT; test: as above
# Procedure, shortened: as §2
# [7] = test system: S. enterica typhimurium WT; test: as above
# Procedure, shortened: as §2
# [8] = test system: S. enterica typhimurium tolC KO; test: as above
# Procedure, shortened: as §2
# 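Throughout, for growth AUC normalised to DMSO control (median): active when median AUC fell below 0.1.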
Compound,growth AUC normalised to DMSO control [1],growth AUC normalised to DMSO control [2],growth AUC normalised to DMSO control [3],growth AUC normalised to DMSO control [4],growth AUC normalised to DMSO control [5],growth AUC normalised to DMSO control [6],growth AUC normalised to DMSO control [7],growth AUC normalised to DMSO control [8]
CC1(C)[C@@H](OC(=O)CCC(=O)O)CC[C@]2(C)[C@H]3C(=O)C=C4[C@@H]5C[C@@](C)(C(=O)O)CC[C@]5(C)CC[C@@]4(C)[C@]3(C)CC[C@@H]12 [Carbenoxolone disodium salt],0.992,0.939,0.971,0.978,0.967,0.976,0.997,0.987
Cc1cc(-n2c(=O)[nH]c(=O)n(C)c2=O)ccc1Oc1ccc(SC(F)(F)F)cc1 [Toltrazuril],1.01,0.995,1,1.01,–,–,–,–
CCCCC[C@H](O)/C=C/[C@H]1[C@H](O)CC(=O)[C@@H]1CCCCCCC(=O)O [Alprostadil],0.992,0.989,0.99,0.999,0.994,1.01,1,1.01
NC(=O)c1ncn([C@@H]2O[C@H](CO)[C@@H](O)[C@H]2O)n1 [Ribavirin],0.995,0.949,0.983,0.952,0.987,1,0.98,0.988
O=C(N[C@H](CO)[C@H](O)c1ccc([N+](=O)[O-])cc1)C(Cl)Cl [Chloramphenicol],0.00522 (active),0.0276 (active),0.0386 (active),0.0352 (active),0.018 (active),0.0107 (active),0.00734 (active),0.00302 (active)
Cc1cccc(N(C)C(=S)Oc2ccc3ccccc3c2)c1 [Tolnaftate],0.953,1.02,0.991,0.986,1,1.04,1,0.981
CCOC(=O)[C@H](CCc1ccccc1)N[C@H]1CCc2ccccc2N(CC(=O)O)C1=O [Benazepril hydrochloride],0.981,0.996,1.01,0.975,1,1,1,1
CC12CC3CC(C)(C1)CC(N)(C3)C2 [Memantine hydrochloride],0.997,0.99,1.01,0.985,1.01,1.02,1.01,1
CN(CCCCCCCCCCN(C)C(=O)Oc1cccc([N+](C)(C)C)c1)C(=O)Oc1cccc([N+](C)(C)C)c1 [Demecarium bromide],0.99,1,0.984,1.01,0.944,0.88,0.991,0.922
O=C(O)c1cn(C2CC2)c2cc(N3CCNCC3)c(F)cc2c1=O [Ciprofloxacin hydrochloride monohydrate],0.00833 (active),0.0218 (active),0.0273 (active),0.0762 (active),0.0296 (active),0.679,0.00642 (active),0.00798 (active)
Cc1onc(-c2c(Cl)cccc2Cl)c1C(=O)N[C@@H]1C(=O)N2[C@@H]1SC(C)(C)[C@@H]2C(=O)O [Dicloxacillin sodium salt hydrate],0.997,1.01,1,1.01,0.081 (active),0.0487 (active),1.01,0.00514 (active)
CC(C)(C)NC[C@H](O)COc1cccc2c1CCCC2=O [(-) Levobunolol hydrochloride],0.994,0.936,0.973,0.989,0.982,0.981,0.995,0.997
Nc1ccn([C@@H]2O[C@H](CO)[C@@H](O)C2(F)F)c(=O)n1 [Gemcitabine],1.01,1.04,1.01,1.03,1.01,1.02,0.983,–
Clc1cc(Cl)c(OCC#CI)cc1Cl [Haloprogin],1.02,1.02,1.05,0.973,1.01,1.08,1.04,0.993
CC(C)(C)NC(=O)[C@@H]1C[C@@H]2CCCC[C@@H]2CN1C[C@@H](O)[C@H](Cc1ccccc1)NC(=O)[C@H](CC(N)=O)NC(=O)c1ccc2ccccc2n1 [Saquinavir mesylate],1.01,1.02,1.04,1.03,0.859,0.89,1.02,1
CC(C(=O)O)c1ccc(C(=O)c2cccs2)cc1 (stereo not drawn) [Suprofen],0.987,1.04,1.05,1.02,1.01,1.03,0.996,0.995
Clc1ccc(C(c2ccccc2Cl)C(Cl)Cl)cc1 (stereo not drawn) [Mitotane],1,0.999,1.07,1.02,0.97,0.94,1,0.957
Cc1cccc(CN2CCN(C(c3ccccc3)c3ccc(Cl)cc3)CC2)c1 (stereo not drawn) [Meclozine dihydrochloride],0.989,0.961,0.885,0.987,1,0.992,1,1
NC(=O)N/N=C/c1ccc([N+](=O)[O-])o1 [Nitrofural],0.713 (active),0.154 (active),0.01 (active),0.875 (active),0.0943 (active),0.254,0.902,0.818
"CC(C)(S)C(N)C(=O)O (racemic) [D,L-Penicillamine]",0.993,0.991,0.996,0.992,1.01,1.01,1.01,1
Fc1ccc(C(c2ccc(F)cc2)N2CCN(C/C=C/c3ccccc3)CC2)cc1 [Flunarizine dihydrochloride],1.04,1.04,1.01,1.02,1.01,1.03,1.02,0.987
CC[C@H](C)C(=O)O[C@H]1C[C@@H](C)C=C2C=C[C@H](C)[C@H](CC[C@@H]3C[C@@H](O)CC(=O)O3)[C@H]21 [Lovastatin],0.999,0.997,0.995,0.999,0.958,0.928,0.99,0.967
Clc1ccc(C(Cn2ccnc2)OCc2csc3c(Cl)cccc23)c(Cl)c1 (stereo not drawn) [Sertaconazole nitrate],1.02,1.06,1.05,0.913,1,1.01,1.01,0.935
NS(=O)(=O)c1cc(C2(O)NC(=O)c3ccccc32)ccc1Cl (stereo not drawn) [Chlorthalidone],1,0.989,0.995,0.994,1,0.986,1,0.998
Cc1ccccc1OCC(O)CO (stereo not drawn) [Mephenesin],0.999,1,0.999,0.994,1.01,1.01,1,1
CCCc1cc(C(N)=S)ccn1 [Prothionamide],1,1,1.01,1,0.988,0.997,0.987,0.981
Cc1ccc(-c2ncc(Cl)cc2-c2ccc(S(C)(=O)=O)cc2)cn1 [Etoricoxib],1.01,1.03,1.03,0.989,1.01,1.03,0.972,0.978
CC1(C)O[C@@H]2C[C@H]3[C@@H]4C[C@H](F)C5=CC(=O)C=C[C@]5(C)[C@H]4[C@@H](O)C[C@]3(C)[C@]2(C(=O)CO)O1 [Flunisolide],1.01,1.05,1.06,0.984,1.03,1.05,1,1.01
CO[C@@]1(NC(=O)C(C(=O)O)c2ccc(O)cc2)C(=O)N2C(C(=O)O)=C(CSc3nnnn3C)CO[C@@H]21 (stereo partly drawn) [Moxalactam disodium salt],0.00566 (active),0.0488 (active),0.639 (active),0.149 (active),0.0332 (active),0.0488 (active),–,–
CN1CCN(C(c2ccccc2)c2ccccc2)CC1 [Cyclizine hydrochloride],0.987,1.01,0.982,0.995,1.02,1.04,1.01,0.998
